# Data: paper PMC7862700, “An all-to-all approach to the identification of sequence-specific readers for epigenetic DNA modifications on cytosine”
# Tests used:
# Assay in all cases: DAPPL (digital affinity profiling via proximity ligation, sequencing); 10 mM Tris-HCl pH 7.5, 50 mM NaCl, 1 mM DTT, 4% glycerol, room temperature, 30 min; GST-TFs on glutathione beads, 16-mer random dsDNA library, 0.1% formaldehyde crosslink after washing; high values mean tight binding
# FLI1 = molecular target: T1, FLI1 (Homo sapiens, UniProt Q01543 1-452); settings: protein: recombinant; tags: N-terminal GST; dsDNA, one strand shown
# T1 sequence: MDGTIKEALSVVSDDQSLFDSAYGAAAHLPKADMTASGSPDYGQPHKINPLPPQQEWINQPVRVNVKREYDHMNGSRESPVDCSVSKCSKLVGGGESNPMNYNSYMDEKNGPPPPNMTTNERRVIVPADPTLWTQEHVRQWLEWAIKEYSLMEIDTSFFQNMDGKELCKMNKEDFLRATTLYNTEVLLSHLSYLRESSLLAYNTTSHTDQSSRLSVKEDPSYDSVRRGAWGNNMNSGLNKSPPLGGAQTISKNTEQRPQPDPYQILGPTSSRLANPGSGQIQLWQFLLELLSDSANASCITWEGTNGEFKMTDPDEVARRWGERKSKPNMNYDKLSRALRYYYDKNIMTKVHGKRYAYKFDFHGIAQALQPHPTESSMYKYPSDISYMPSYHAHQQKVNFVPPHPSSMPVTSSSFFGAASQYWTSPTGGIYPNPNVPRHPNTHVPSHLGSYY
# Outline: (§1)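 Human transcription factors were made in yeast as GST fusions, captured on glutathione beads and barcoded with DNA. With a tag-only sample included, the pool was incubated with 200 nmole of a random double-stranded 16-mer DNA library in Tris/NaCl/DTT/glycerol buffer at room temperature for 30 min, then crosslinked with 0.1% formaldehyde after washing, ligated by proximity, amplified and sequenced. For binding signal, each hexamer's read frequency for a factor is divided by its frequency for the tag-only sample.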
# ELF1 = ELF1 (Homo sapiens, UniProt P32519 1-619); settings: protein: recombinant; tags: N-terminal GST; dsDNA, one strand shown
# Outline: as §1
# ETV7 = molecular target: T2, ETV7 (Homo sapiens, UniProt Q9Y603 1-341); settings: protein: recombinant; tags: N-terminal GST; dsDNA, one strand shown
# T2 sequence: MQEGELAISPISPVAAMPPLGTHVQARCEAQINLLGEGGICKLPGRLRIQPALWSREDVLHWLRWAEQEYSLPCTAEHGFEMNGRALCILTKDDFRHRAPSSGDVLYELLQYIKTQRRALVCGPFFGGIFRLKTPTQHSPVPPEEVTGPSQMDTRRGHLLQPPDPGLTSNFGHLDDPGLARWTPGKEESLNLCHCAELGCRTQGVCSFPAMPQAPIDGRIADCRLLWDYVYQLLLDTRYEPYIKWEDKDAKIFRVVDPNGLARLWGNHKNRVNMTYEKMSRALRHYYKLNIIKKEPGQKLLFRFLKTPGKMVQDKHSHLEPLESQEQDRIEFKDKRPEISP
# Outline: as §1
# ETV3 = molecular target: T3, ETV3 (Homo sapiens, UniProt P41162-2 1-143); settings: protein: recombinant; tags: N-terminal GST; dsDNA, one strand shown
# T3 sequence: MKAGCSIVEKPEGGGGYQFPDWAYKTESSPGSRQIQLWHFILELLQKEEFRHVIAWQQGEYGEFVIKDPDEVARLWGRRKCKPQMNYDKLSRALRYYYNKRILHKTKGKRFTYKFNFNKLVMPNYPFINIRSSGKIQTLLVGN
# Outline: as §1
# HSF1 = HSF1 (Homo sapiens, UniProt Q00613 1-529); settings: protein: recombinant; tags: N-terminal GST; chain copies: 3; dsDNA, one strand shown
# Outline: as §1
# ETV1 = ETV1 (Homo sapiens, UniProt P50549 1-477); settings: protein: recombinant; tags: N-terminal GST; dsDNA, one strand shown
# Outline: as §1
# ERF = molecular target: T4, ERF (Homo sapiens, UniProt P50548 1-548); settings: protein: recombinant; tags: N-terminal GST; dsDNA, one strand shown
# T4 sequence: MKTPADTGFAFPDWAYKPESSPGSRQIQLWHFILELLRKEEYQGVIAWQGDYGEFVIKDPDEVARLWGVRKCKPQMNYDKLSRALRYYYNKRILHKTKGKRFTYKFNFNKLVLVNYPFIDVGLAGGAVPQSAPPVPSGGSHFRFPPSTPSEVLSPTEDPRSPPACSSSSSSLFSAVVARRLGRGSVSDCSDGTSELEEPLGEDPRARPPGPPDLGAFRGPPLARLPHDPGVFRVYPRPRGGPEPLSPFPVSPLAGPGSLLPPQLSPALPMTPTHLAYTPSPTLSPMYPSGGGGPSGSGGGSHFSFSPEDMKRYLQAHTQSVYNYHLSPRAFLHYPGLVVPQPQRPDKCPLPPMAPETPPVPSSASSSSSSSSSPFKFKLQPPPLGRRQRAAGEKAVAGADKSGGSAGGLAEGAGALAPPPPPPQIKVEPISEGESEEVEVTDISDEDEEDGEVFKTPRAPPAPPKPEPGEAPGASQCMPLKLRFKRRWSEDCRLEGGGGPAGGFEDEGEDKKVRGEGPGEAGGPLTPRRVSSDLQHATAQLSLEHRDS
# Outline: as §1
# EHF = molecular target: T5, EHF (Homo sapiens, UniProt Q9NZC4 1-300); settings: protein: recombinant; tags: N-terminal GST; dsDNA, one strand shown
# T5 sequence: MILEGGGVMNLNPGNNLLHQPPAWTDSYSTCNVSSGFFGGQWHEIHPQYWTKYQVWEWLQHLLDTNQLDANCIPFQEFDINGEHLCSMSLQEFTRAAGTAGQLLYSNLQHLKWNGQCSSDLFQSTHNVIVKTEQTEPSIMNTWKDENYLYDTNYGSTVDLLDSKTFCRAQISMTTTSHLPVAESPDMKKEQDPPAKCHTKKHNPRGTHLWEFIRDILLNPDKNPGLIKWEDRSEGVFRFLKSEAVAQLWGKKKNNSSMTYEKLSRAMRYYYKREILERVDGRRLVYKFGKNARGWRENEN
# Outline: as §1
# SPIB = SPIB (Homo sapiens, UniProt Q01892 1-262); settings: protein: recombinant; tags: N-terminal GST; dsDNA, one strand shown
# Outline: as §1
# ETV2 = molecular target: T6, ETV2 (Homo sapiens, UniProt O00321 1-342); settings: protein: recombinant; tags: N-terminal GST; dsDNA, one strand shown
# T6 sequence: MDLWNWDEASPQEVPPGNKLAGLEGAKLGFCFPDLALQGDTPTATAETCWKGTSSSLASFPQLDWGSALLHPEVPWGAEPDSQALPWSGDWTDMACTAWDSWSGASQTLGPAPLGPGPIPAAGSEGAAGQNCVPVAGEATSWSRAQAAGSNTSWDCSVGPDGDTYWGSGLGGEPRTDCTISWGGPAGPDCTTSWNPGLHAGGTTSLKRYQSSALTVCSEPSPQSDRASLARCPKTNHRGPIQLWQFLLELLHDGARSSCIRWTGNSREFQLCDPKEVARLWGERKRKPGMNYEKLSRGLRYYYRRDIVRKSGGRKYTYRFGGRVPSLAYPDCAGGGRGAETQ
# Outline: as §1
# ETV6 = ETV6 (Homo sapiens, UniProt P41212 1-452); settings: protein: recombinant; tags: N-terminal GST; dsDNA, one strand shown
# Outline: as §1
# HSF1, sequence (Q00613 whole entry): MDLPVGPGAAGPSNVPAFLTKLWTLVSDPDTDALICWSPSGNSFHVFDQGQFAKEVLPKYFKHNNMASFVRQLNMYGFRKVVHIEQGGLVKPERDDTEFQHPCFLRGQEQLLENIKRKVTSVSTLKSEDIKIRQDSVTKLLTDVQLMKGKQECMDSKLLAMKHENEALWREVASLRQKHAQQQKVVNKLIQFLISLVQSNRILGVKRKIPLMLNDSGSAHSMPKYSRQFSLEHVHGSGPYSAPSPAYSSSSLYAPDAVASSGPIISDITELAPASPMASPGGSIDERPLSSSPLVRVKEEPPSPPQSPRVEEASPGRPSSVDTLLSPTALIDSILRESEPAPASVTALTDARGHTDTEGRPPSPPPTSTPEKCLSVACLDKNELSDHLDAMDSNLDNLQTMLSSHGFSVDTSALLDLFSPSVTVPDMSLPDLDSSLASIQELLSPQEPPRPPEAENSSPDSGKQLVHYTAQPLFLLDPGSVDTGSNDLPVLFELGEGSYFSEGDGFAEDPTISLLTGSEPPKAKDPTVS
# ELF1, sequence (P32519 whole entry): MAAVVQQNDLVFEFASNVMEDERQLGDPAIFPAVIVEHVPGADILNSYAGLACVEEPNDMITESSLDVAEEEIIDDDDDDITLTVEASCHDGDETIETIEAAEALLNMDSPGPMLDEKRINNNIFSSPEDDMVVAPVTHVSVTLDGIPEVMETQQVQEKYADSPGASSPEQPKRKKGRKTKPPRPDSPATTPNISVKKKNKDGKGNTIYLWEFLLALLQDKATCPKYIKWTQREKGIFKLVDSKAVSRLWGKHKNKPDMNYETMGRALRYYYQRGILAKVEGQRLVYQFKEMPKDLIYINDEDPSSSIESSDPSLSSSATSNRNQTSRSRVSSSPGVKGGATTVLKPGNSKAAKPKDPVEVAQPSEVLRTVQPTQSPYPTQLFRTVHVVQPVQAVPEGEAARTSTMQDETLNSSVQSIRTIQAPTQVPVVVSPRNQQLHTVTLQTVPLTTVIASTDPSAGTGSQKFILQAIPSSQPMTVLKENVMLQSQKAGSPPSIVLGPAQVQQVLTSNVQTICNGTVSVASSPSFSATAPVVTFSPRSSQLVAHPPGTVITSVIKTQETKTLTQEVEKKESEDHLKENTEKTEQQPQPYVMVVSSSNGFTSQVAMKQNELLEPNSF
# ETV1, sequence (P50549 whole entry): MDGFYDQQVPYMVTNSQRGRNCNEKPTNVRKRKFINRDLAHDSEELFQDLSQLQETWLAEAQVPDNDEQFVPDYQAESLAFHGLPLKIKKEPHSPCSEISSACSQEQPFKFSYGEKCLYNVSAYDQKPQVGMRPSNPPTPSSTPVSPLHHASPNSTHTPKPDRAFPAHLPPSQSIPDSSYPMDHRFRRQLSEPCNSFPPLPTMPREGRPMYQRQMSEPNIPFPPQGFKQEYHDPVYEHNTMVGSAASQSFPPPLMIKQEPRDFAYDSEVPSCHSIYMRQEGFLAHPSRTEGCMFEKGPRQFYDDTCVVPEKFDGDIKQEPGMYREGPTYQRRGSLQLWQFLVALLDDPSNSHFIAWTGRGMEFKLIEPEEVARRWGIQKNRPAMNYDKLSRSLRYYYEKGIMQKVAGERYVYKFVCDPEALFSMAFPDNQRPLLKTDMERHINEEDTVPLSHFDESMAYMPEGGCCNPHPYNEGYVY
# ETV6, sequence (P41212 whole entry): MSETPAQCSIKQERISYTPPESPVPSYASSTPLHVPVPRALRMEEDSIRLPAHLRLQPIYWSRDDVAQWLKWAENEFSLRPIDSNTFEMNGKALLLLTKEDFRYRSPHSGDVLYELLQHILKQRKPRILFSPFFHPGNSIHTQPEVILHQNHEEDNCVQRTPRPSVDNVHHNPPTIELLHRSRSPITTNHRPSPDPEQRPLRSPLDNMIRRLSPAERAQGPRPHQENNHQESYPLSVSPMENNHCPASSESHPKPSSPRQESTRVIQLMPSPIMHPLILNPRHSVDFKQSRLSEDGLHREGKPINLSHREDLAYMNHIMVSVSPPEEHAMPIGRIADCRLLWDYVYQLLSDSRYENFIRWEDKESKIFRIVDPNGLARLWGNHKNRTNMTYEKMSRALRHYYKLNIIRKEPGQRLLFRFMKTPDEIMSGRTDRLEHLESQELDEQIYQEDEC
# SPIB, sequence (Q01892 whole entry): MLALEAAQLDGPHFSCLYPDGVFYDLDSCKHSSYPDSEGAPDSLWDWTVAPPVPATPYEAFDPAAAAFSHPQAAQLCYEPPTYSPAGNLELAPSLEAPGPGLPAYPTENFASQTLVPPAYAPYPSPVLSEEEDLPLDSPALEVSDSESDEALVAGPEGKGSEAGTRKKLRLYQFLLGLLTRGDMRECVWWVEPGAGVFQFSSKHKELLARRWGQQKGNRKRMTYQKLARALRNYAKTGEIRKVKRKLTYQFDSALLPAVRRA
sequence,measurement,setting,value
GTCCAA,binding signal,FLI1,"1.03 fold enrichment (6-mer frequency, TF over GST control)"
same,binding signal,ELF1,"1.03 fold enrichment (6-mer frequency, TF over GST control)"
same,binding signal,ETV7,"1.01 fold enrichment (6-mer frequency, TF over GST control)"
same,binding signal,ETV3,"1.04 fold enrichment (6-mer frequency, TF over GST control)"
TACCAG,binding signal,HSF1,"1.22 fold enrichment (6-mer frequency, TF over GST control)"
CGTTGG,binding signal,FLI1,"1.08 fold enrichment (6-mer frequency, TF over GST control)"
same,binding signal,ETV1,"1.01 fold enrichment (6-mer frequency, TF over GST control)"
same,binding signal,ERF,"1.07 fold enrichment (6-mer frequency, TF over GST control)"
same,binding signal,ETV7,"1.07 fold enrichment (6-mer frequency, TF over GST control)"
TGCGGT,binding signal,FLI1,"1.09 fold enrichment (6-mer frequency, TF over GST control)"
same,binding signal,EHF,"1.07 fold enrichment (6-mer frequency, TF over GST control)"
same,binding signal,SPIB,"1.02 fold enrichment (6-mer frequency, TF over GST control)"
same,binding signal,ETV2,"1.08 fold enrichment (6-mer frequency, TF over GST control)"
same,binding signal,ETV7,"1 fold enrichment (6-mer frequency, TF over GST control)"
same,binding signal,ETV3,"1.01 fold enrichment (6-mer frequency, TF over GST control)"
same,binding signal,ETV6,"1.03 fold enrichment (6-mer frequency, TF over GST control)"
ATCGAG,binding signal,HSF1,"1.49 fold enrichment (6-mer frequency, TF over GST control)"
